The panel holds about 83,000 compounds, 20% with a hit somewhere; the sample as a whole holds those more often.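 A percent growth of 40 corresponds to 60% growth inhibition; 0 means no net growth; -100 means all cells died. Active threshold: below 10.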 Values without a mark were called inactive. Active and inactive are the calls of the source.
Legend:
Assay in all cases: NCI-60 one-dose screen, 48 h (100 = growth as untreated, 0 = no growth, -100 = all killed)
Conditions in all cases: 10 µM unless noted
NCI-H23 lung = test system: NCI-H23 lung
NCI-H226 lung = test system: NCI-H226 lung
NCI-H322M lung = test system: NCI-H322M lung
HOP-62 NSCLC = test system: HOP-62 NSCLC
NCI-H460 lung = test system: NCI-H460 lung
HOP-92 NSCLC = test system: HOP-92 NSCLC
NCI-H522 lung = test system: NCI-H522 lung
A549/ATCC NSCLC = test system: A549/ATCC NSCLC
786-0 renal = test system: 786-0 renal
COLO 205 colon = test system: COLO 205 colon
DU-145 prostate = test system: DU-145 prostate
K-562 leukemia = test system: K-562 leukemia
MALME-3M melanoma = test system: MALME-3M melanoma
MDA-MB-231 breast = test system: MDA-MB-231 breast
RXF 393 renal = test system: RXF 393 renal
SF-268 CNS = test system: SF-268 CNS
SF-295 CNS = test system: SF-295 CNS
SF-539 CNS = test system: SF-539 CNS
UACC-257 melanoma = test system: UACC-257 melanoma
M14 melanoma = test system: M14 melanoma

Structure (SMILES)	growth (NCI-H23 lung)	growth (NCI-H226 lung)	growth (NCI-H322M lung)	growth (HOP-62 NSCLC)	growth (NCI-H460 lung)	growth (HOP-92 NSCLC)	growth (NCI-H522 lung)	growth (A549/ATCC NSCLC)	growth (786-0 renal)	growth (COLO 205 colon)	growth (DU-145 prostate)	growth (K-562 leukemia)	growth (MALME-3M melanoma)	growth (MDA-MB-231 breast)	growth (RXF 393 renal)	growth (SF-268 CNS)	growth (SF-295 CNS)	growth (SF-539 CNS)	growth (UACC-257 melanoma)	growth (M14 melanoma)
O=[N+]([O-])c1cnc(N2CCN(CC3CC3)CC2)nc1N1CCN(CC2CC2)CC1	95.4%	81.3%	88.8%	108%	102%	74%	93.9%	104%	94.8%	97.1%	101%	102%	97.7%	99.9%	73.1%	87.7%	99.5%	90.8%	108%	98.2%
C#CCOc1ccc2ncnc(Nc3cccc(CNC(=O)CCl)c3)c2c1	44.5% [8.25 µM]	27.7% [8.25 µM]	71.3% [8.25 µM]	13.1% [8.25 µM]	61.3% [8.25 µM]	54% [8.25 µM]	-47.7% [8.25 µM] (active)	53.3% [8.25 µM]	25.7% [8.25 µM]	68.2% [8.25 µM]	57.9% [8.25 µM]	29.5% [8.25 µM]	68.8% [8.25 µM]	53.4% [8.25 µM]	14% [8.25 µM]	39.7% [8.25 µM]	92% [8.25 µM]	54.8% [8.25 µM]	58.7% [8.25 µM]	61.7% [8.25 µM]
CCN(CC)S(=O)(=O)c1ccc(OC)c(NC(=O)c2[nH]c(C)c3c2CCCCC3=O)c1	46.9%	50%	44%	31.5%	53.4%	38.3%	26.9%	45.2%	41.5%	35.6%	72.8%	30%	60.6%	43%	38.9%	68.4%	34.1%	36.1%	39.6%	42.3%
COc1ccc(/C=C(\C#N)C(=O)Nc2cccc(Nc3nc(SC)nc(-c4cccc([N+](=O)[O-])c4)c3C#N)c2)cc1OC	88.5%	91.8%	100%	91.3%	100%	111%	97.2%	103%	106%	112%	107%	77.9%	97%	68.9%	110%	103%	97.2%	93.4%	103%	91.5%
COc1cc(-c2nn(C)nc2-c2cc3ccccc3s2)cc(OC)c1OC	30.4%	55.5%	44.9%	32.7%	13%	64.9%	0.184% (active)	23.3%	36.8%	-14.5% (active)	20.1%	8.42% (active)	76.1%	37.7%	35.3%	39.8%	9.39% (active)	-9.68% (active)	54.7%	10.9%
Cc1nc2c3c(-c4ccccc4)c(-c4ccccc4)oc3ncn2n1	93.1%	92.2%	102%	90.7%	98%	81.7%	80.8%	101%	99.1%	110%	104%	94.3%	109%	83.3%	99.6%	94%	92.7%	90.2%	106%	102%
CN(Cc1cc(Cl)cc(Cl)c1O)Cc1cc(Cl)cc(Cl)c1O	76.9%	71.5%	54.9%	54.6%	45.6%	92.5%	72.2%	61.2%	94.7%	99.5%	68.9%	98.5%	92.7%	78.5%	81.8%	62.6%	58.1%	81.9%	82.4%	71%
Oc1cccc(-c2nc(N3CCOCC3)c3c4c(sc3n2)CCCC4)c1	56.3%	61.1%	56%	62%	44.1%	11.2%	42.2%	51.7%	96.7%	103%	37.8%	69.1%	49%	43.2%	16.3%	36.8%	75.6%	50.6%	69.7%	60.7%
CSc1nc(Nc2cccc(NC(=O)CCl)c2)c(C#N)c(-c2cccc([N+](=O)[O-])c2)n1	40.3%	42.2%	97.4%	86.5%	86.8%	40.7%	-55.9% (active)	95.9%	73.2%	35.9%	13.4%	5.6% (active)	37.3%	68.4%	43.7%	34%	95.4%	73.3%	84.6%	48.7%
COc1cc(-c2ccc3c(c2)NC(=O)/C3=C\c2ccc[nH]2)ccc1O	12.1%	39.6%	30.3%	27.8%	7.55% (active)	57.8%	6.78% (active)	20.7%	14.8%	25.2%	17.8%	5.55% (active)	66.4%	66.4%	17.8%	31.1%	-19.6% (active)	0.982% (active)	39.3%	34.1%
O=C(NCCN1CCOCC1)Nc1ccc(-c2cc3c(Nc4ccc(Oc5cccc(C(F)(F)F)c5)c(Cl)c4)ncnc3s2)cc1	27.4%	26.3%	18.7%	-26% (active)	-39.8% (active)	16.4%	27.3%	4.01% (active)	-43% (active)	-56.7% (active)	44.7%	-29.5% (active)	-57.5% (active)	12%	-19.5% (active)	29.3%	-58.5% (active)	-13.5% (active)	26.4%	-50.5% (active)
Cn1ccnc1C(=O)/C=C/c1ccccc1	33.1%	50.7%	10.4%	-54.9% (active)	-17.9% (active)	-9.57% (active)	-67.4% (active)	33.7%	-35.6% (active)	23%	-54.5% (active)	8.07% (active)	62.9%	34.7%	12.9%	23.3%	20.5%	-38% (active)	51.8%	-1.9% (active)
c1csc(C2=NN3C(C2)c2ccccc2OC3c2ccncc2)c1 (stereo not given)	89.8%	85.8%	93.1%	106%	100%	87.4%	87%	96.2%	98.7%	112%	97%	99.2%	86.9%	89.1%	105%	89.5%	96.1%	96.7%	96.5%	105%
Cc1[nH]c(-c2ccc3cc[nH]c3c2)c2c1C(=O)CCCC2	49.3%	52.4%	50.4%	32.3%	66.8%	37.1%	37%	51.9%	50.5%	40.6%	79.1%	26.2%	56.2%	43.2%	68.1%	64.8%	38.8%	48.6%	47.7%	51.6%
CCOc1cc2ncc(C#N)c(Nc3ccc(OCc4cccc(F)c4)c(Cl)c3)c2cc1NC(=O)CCCCC1CCSS1 (stereo not given)	101%	88.9%	90.8%	94.4%	98%	78.9%	66.4%	73.6%	89.1%	103%	97.4%	80.3%	125%	96.2%	97.9%	95.7%	106%	108%	81%	93.1%

Source: PubChem BioAssay (NCI)
